Measured values published in PubChem BioAssay.
Calls of active or inactive are those of the source. Unless noted, the rule behind the calls is not given here.

How the values were obtained:
[1] = resazurin metabolic signal in HepG2 cells – cell-based, resazurin fluorescence, 24 h, PK04 Diversity Set, profiling panel (AID 1172); conditions: HepG2 viability, higher = more signal
[2] = budding yeast growth changes without added modifier – OD600, strain BY4716, 24 h, basal condition, primary screen (AID 1173); conditions: S. cerevisiae BY4716 growth, OD600, 24 h; higher = more signal, called active from +8 up or from −8 down
[3] = viability profiling in MM1S myeloma cells – cell-based, resazurin fluorescence, basal, 24 h, PK04 Diversity Set, profiling panel (AID 1174); conditions: higher = more signal, called active from +8 up or from −8 down;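 note: MM1S multiple myeloma cell line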
[4] = target: Dihydroorotate dehydrogenase (quinone), mitochondrial (Plasmodium falciparum (isolate 3D7)) (UniProt Q08210); assay: inhibition of P. falciparum DHODH – biochemical, C-terminal His tag, absorbance 600 nm, primary screen (AID 1175); conditions: PfDHODH enzyme, DCIP absorbance 600 nm; higher = more signal, called active from +8 up or from −8 down;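 note: recombinant parasite enzyme with a five histidine tag at its C terminus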
[5] = growth modulation of vineyard yeast isolate – strain RM11-1a, OD600, basal, 24 h, primary screen (AID 1177);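 note: cultures grown under basal conditions with no added stressor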; conditions: S. cerevisiae RM11-1a growth, OD600, 24 h; higher = more signal, called active from +8 up or from −8 down
[6] = growth of efflux-deficient E. coli DRC39 – strain DRC39, OD650, 24 h, E. coli filamentation inducers, primary screen (AID 1178);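 note: growth measured as culture turbidity by optical density at 650 nm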; conditions: E. coli DRC39 acrAB, higher = more signal, called active from +8 up or from −8 down
[7] = growth of efflux-deficient E. coli DRC39 – strain DRC39, OD650, 48 h, E. coli filamentation inducers, primary screen (AID 1179);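 note: screen aims at cell division blockers that make cells filament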; conditions: E. coli DRC39 delta-acrAB growth, higher = more signal, called active from +8 up or from −8 down
[8] = viability profiling in RPMI8226 myeloma cells – cell-based, resazurin fluorescence, basal, 24 h, PK04 Diversity Set, profiling panel (AID 1180); conditions: higher = more signal;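 note: RPMI8826 multiple myeloma cell line at 5000 cells per well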
[9] = target: E3 ubiquitin-protein ligase XIAP (Homo sapiens) (UniProt P98170); assay: small molecules binding XIAP protein – biophysical, small-molecule microarray, fluorescence 635 nm, primary screen (AID 1181); conditions: higher = more signal;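 note: score merges 667 nm emission and signal to noise over triplicate slides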
[10] = system: XIP peptide (Xip251-270) binding; assay: XIP fragment 251-270 binding compounds – biochemical, small-molecule microarray, fluorescence 635/667 nm, 0.1 µg/mL protein, primary screen (AID 1182); conditions: fluorescent protein binding, 635 nm, higher = more signal, called active from +8 up or from −8 down
[11] = system: XIP peptide (Xip251-270); assay: compounds binding XIP fragment 251-270 – biochemical, small-molecule microarray, fluorescence 635/667 nm, 0.5 µg/mL protein, primary screen (AID 1183); conditions: fluorescence 635 nm, higher = more signal
[12] = blood-stage malaria parasite viability loss – strain 3D7, DAPI fluorescence, 100 nL, primary screen (AID 1184);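 note: parasites grown inside human red blood cells in medium with human serum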; conditions: P. falciparum 3D7 growth, 3 d, higher = more signal
[13] = target: Homeobox protein Hox-A13 (Mus musculus) (UniProt Q62424); assay: disruptors of Hoxa13 oligonucleotide interaction – biochemical, fluorescence polarization, labeled oligonucleotide, primary screen (AID 1185); conditions: Hoxa13:DNA binding, 15 min, higher = more signal, called active from +8 up or from −8 down
[14] = blockers of DNA damage checkpoint Chk1 activation – imaging, HeLa, hydroxyurea, phospho-Chk1 antibody, percent positive cells, primary screen (AID 1186); conditions: hydroxyurea-induced phospho-Chk1 immunofluorescence imaging, higher = more signal
[15] = blockers of DNA damage checkpoint Chk1 activation – imaging, HeLa, hydroxyurea, phospho-Chk1 nuclear intensity, primary screen (AID 1187); conditions: hydroxyurea-induced phospho-Chk1 immunofluorescence imaging, higher = more signal

Sequence of E3 ubiquitin-protein ligase XIAP (Homo sapiens) (P98170 whole entry, looked up, the tested form may be a part): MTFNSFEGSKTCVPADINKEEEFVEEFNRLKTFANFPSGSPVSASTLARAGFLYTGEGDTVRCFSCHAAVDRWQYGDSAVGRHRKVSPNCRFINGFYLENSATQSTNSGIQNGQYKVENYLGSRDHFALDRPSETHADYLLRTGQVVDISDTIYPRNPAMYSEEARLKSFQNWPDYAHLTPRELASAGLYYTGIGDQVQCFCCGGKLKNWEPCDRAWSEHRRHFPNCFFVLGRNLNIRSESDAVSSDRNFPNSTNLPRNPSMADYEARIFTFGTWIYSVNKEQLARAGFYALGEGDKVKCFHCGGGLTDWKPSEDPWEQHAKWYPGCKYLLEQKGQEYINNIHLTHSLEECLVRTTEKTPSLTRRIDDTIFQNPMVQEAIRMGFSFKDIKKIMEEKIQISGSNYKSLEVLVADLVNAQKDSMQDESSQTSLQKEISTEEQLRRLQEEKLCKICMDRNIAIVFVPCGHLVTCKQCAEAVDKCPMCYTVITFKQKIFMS
Sequence of Homeobox protein Hox-A13 (Mus musculus) (Q62424 whole entry, looked up): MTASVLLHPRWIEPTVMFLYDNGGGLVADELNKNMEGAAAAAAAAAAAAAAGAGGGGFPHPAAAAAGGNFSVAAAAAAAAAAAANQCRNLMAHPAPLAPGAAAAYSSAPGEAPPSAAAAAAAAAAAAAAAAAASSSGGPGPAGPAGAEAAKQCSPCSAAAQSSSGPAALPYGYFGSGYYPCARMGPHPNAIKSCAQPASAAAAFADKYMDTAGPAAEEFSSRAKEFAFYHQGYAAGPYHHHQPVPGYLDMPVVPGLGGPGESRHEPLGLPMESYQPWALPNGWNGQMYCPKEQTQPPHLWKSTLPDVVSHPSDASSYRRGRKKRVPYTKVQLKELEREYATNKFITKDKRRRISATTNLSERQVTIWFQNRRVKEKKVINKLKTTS
Sequence of Dihydroorotate dehydrogenase (quinone), mitochondrial (Plasmodium falciparum (isolate 3D7)) (Q08210 whole entry, looked up): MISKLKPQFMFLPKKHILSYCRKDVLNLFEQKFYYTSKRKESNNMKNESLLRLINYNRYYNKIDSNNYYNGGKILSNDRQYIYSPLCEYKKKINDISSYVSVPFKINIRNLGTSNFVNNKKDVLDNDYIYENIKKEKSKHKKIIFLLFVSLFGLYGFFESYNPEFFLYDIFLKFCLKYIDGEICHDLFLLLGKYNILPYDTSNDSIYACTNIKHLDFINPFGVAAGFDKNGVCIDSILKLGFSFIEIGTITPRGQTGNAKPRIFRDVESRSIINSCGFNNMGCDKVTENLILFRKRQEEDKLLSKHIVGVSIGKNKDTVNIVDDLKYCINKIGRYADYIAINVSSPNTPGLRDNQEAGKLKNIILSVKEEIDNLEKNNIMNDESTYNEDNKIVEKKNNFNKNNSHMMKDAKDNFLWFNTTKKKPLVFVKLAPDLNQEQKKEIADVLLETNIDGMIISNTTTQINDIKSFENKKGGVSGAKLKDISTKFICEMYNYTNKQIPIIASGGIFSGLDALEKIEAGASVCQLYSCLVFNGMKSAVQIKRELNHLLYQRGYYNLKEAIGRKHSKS

Structure (SMILES)	z-score [1]	z-score [2]	z-score [3]	composite z-score [4]	z-score [5]	z-score [6]	z-score [7]	z-score [8]	composite z-score [9]	composite z-score [10]	composite z-score [11]	z-score [12]	z-score [13]	z-score [14]	z-score [15]
CC(=O)NCCCC[C@@H]1NC(=O)[C@@H]2C[C@H](C(=O)NCCCCCNC(=O)CS)[C@H](c3ccc(O)cc3)N2C1=O	1.25	-0.774 (inactive)	1.19 (inactive)	-0.961 (inactive)	-3.21 (inactive)	2.5 (inactive)	2.03 (inactive)	0.833	-0.131	0.214 (inactive)	0.132	-0.59	-3.98 (inactive)	1.12 (inactive)	0.99 (inactive)
CCCCO[C@H]1C[C@H]2C(Br)=C[C@@]1(CO)C(=O)[C@]21CO1	1.24	-3.84 (inactive)	1.07 (inactive)	-0.343 (inactive)	-1.86 (inactive)	2.66 (inactive)	1.48 (inactive)	0.999	-0.02	-0.631 (inactive)	-0.329	0.0951	-0.0157 (inactive)	-0.407 (inactive)	-0.291 (inactive)
C=CCNC(=O)[C@H]1[C@@H]2C(=O)O[C@@H](c3ccccc3)[C@@H](c3ccccc3)N2[C@@H](c2ccccc2OCCO)[C@]12C(=O)N(C(=O)OCCOC)c1ccc(C#CCNC(N)=O)cc12	0.834	0.338 (inactive)	1.71 (inactive)	-1.11 (inactive)	1.04 (inactive)	0.845 (inactive)	1.06 (inactive)	1.72	-0.23	0.854 (inactive)	0.822	-1.87	-1.33 (inactive)	-0.267 (inactive)	-0.261 (inactive)
CO[C@]12C=C(Br)[C@@H](C[C@@H]1c1ccccc1)[C@@]1(CO1)C2=O	0.418	-5.19 (inactive)	0.0036 (inactive)	1.03 (inactive)	-0.123 (inactive)	2.39 (inactive)	1.29 (inactive)	0.63	-0.142	0.484 (inactive)	0.521	-1.03	-0.507 (inactive)	-0.655 (inactive)	-0.337 (inactive)
COCCOC(=O)N1C(=O)[C@@]2(c3ccccc31)[C@H](C(=O)N1CCc3cc(OC)c(OC)cc3C1)[C@H]1C(=O)O[C@H](c3ccccc3)[C@H](c3ccccc3)N1[C@@H]2c1ccccc1OCCO	0.223	1.03 (inactive)	-0.517 (inactive)	-1.85 (inactive)	-0.446 (inactive)	0.659 (inactive)	1.31 (inactive)	0.673	-0.042	0.227 (inactive)	0.741	-1.9	-0.573 (inactive)	-0.0955 (inactive)	-0.08 (inactive)
Cc1ccc(S[C@]2(C(=O)NCCCN(C)C)CC(=O)N(C3CCCCC3)[C@@H]2c2ccc(CO)cc2I)cc1	-1.37	-2.6 (inactive)	-7.69 (inactive)	0.895 (inactive)	1.25 (inactive)	-0.0999 (inactive)	-0.737 (inactive)	-5.11	-0.0636	-0.605 (inactive)	-0.697	-1.65	0.756 (inactive)	-0.212 (inactive)	-0.074 (inactive)
O=C(NCC(O)CO)[C@]1(Cc2ccccc2)N=C(c2ccc(OCCCO)cc2)O[C@@H]1c1ccccc1 (stereo not given in full)	0.206	-3.32 (inactive)	1.71 (inactive)	0.287 (inactive)	-0.989 (inactive)	2.22 (inactive)	0.235 (inactive)	0.761	0.0251	1.61 (inactive)	0.776	-1.62	-4.2 (inactive)	-0.707 (inactive)	-0.655 (inactive)
COC(=O)c1c(CC[C@@H](CO)NC(=O)N[C@H](Cn2cc(-c3cncn3C)nn2)C(C)C)oc(C(C)=O)c1C(=O)OC	-0.623	-0.476 (inactive)	0.254 (inactive)	-4.63 (inactive)	-1.06 (inactive)	2.37 (inactive)	1.47 (inactive)	-0.0832	-0.0884	1.88 (inactive)	-0.0139	-2.19	3.03 (inactive)	-0.139 (inactive)	0.233 (inactive)
CCCC[C@H]1OB(O)C[C@H]2C1=C(COC)C[C@H]1C(=O)N(Cc3ccccc3)C(=O)[C@H]12	1.13	-3.65 (inactive)	0.518 (inactive)	0.282 (inactive)	-1.67 (inactive)	2.53 (inactive)	0.942 (inactive)	0.283	-0.12	0.2 (inactive)	0.0845	-0.386	-6.5 (inactive)	-0.669 (inactive)	-0.331 (inactive)
O=C1c2ccccc2[C@](Cc2ccccc2I)(C(=O)NCC(F)(F)F)[C@H](c2ccc(CO)cc2)N1Cc1ccccc1C(F)(F)F	0.226	-1.29 (inactive)	1.13 (inactive)	-0.449 (inactive)	-0.719 (inactive)	0.775 (inactive)	0.23 (inactive)	1.69	-0.174	0.57 (inactive)	0.188	0.121	-2.47 (inactive)	-0.103 (inactive)	0.14 (inactive)
